Data from PubChem BioAssay (EPA / NIEHS).
Values joined by “and” are separate entries in the source; they are usually repeats but may differ in a detail not shown here. Equal values may be shown once. Where a structure was tested more than once in an assay, its records may differ in their call. Active and inactive are the calls of the source. The calls were made as follows: active = hit-call score of the fitted dose curve at least 0.9, where 1 is the maximum; inactive = score below 0.9.

Tests used:
[1] = APR_HepG2_NuclearSize_72hr: Apredica 72-hour HepG2 Assay for Nuclear Size (AID 2282925); conditions: high-content imaging, actives raise or lower the signal
Method in brief: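 Nuclear size was read by high-content imaging of Hoechst 33342 stain after formaldehyde fixation. Compounds ran 72 h on HepG2 at 0.39 to 200 uM, with final DMSO 0.5% v/v. Curves fitted both directions relative to DMSO control.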

[2] = ATG_CRE_CIS: Attagene CIS-FACTORIAL HepG2 Assay for human cAMP Responsive Element (CRE) binding protein 3 (AID 2282926); conditions: HepG2 CRE cis-reporter, Attagene multiplexed mRNA; actives raise or lower the signal
Method in brief: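 Readout: fluorescently labelled reporter transcripts resolved by capillary electrophoresis after RT-PCR, taken 24 h post-dosing in transfected HepG2. Endogenous transcription factor activity drives each cis-element reporter; gain or loss of signal fitted relative to DMSO control.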

[3] = molecular target: CCAAT/enhancer-binding protein beta (Homo sapiens) (UniProt P17676); test: ATG_C_EBP_CIS: Attagene CIS-FACTORIAL HepG2 Assay for human CCAAT/Enhancer Binding Protein (C/EBP) beta (AID 2282927); conditions: HepG2 Attagene cis-factorial transcription factor reporter; actives raise or lower the signal
Method in brief: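 Endogenous C/EBPb-driven reporter transcripts measured in transfected human HepG2 cells at 24 h via RT-PCR and capillary electrophoresis of labelled fragments. Activity fitted in both directions relative to DMSO baseline.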

[4] = ATG_CMV_CIS: Attagene CIS-FACTORIAL HepG2 Assay for human CMV (Internal Marker) (AID 2282928); conditions: HepG2 CMV promoter reporter, transcription factor profiling; actives raise or lower the signal;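 also: endpoint acts as a background internal control marker rather than a target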
Method in brief: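 Fluorescence intensity of RT-PCR-derived reporter fragments, resolved by capillary electrophoresis, gives the signal. HepG2 liver cells bearing transfected cis-element reporters were treated 24 h; activity in either direction was fit relative to DMSO-treated controls.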

[5] = ATG_DR4_LXR_CIS: Attagene CIS-FACTORIAL HepG2 Assay for human Liver X Receptor (LXR), DR4 submotif (AID 2282929); conditions: HepG2 Attagene DR4 cis-reporter, mRNA transcription; actives raise or lower the signal
Method in brief: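 Transiently transfected HepG2 liver cells; cis-regulated reporters; 24 h dosing. RT-PCR plus CE read-out of reporter mRNA. DMSO baseline, bidirectional curve fitting.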

[6] = molecular target: Aryl hydrocarbon receptor (Homo sapiens) (UniProt P35869); test: ATG_Ahr_CIS: Attagene CIS-FACTORIAL HepG2 Assay for human Aryl Hydrocarbon Receptor (Ahr) (AID 2282930); conditions: HepG2 AhR cis-factorial reporter transcription; actives raise or lower the signal
Method in brief: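 Reporter mRNA levels, quantified by RT-PCR and fluorescent capillary electrophoresis, reflect endogenous AhR transcriptional activity in HepG2 cells carrying transfected cis-promoter reporter constructs. Readout at 24 h post-dose; gain or loss fitted against DMSO baseline.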

[7] = ATG_AP_1_CIS: Attagene CIS-FACTORIAL HepG2 Assay for human Activator Protein 1 (AP-1) (AID 2282931); conditions: HepG2 Attagene cis-factorial AP-1 reporter mRNA; actives raise or lower the signal
Method in brief: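 We transfected HepG2 cells transiently with a set of cis-regulated reporter transcription units, dosed them for 24 h, and quantified reporter mRNA via RT-PCR and capillary electrophoresis, scoring gain or loss of signal relative to DMSO.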

[8] = ATG_AP_2_CIS: Attagene CIS-FACTORIAL HepG2 Assay for human Activator Protein 2 (AP-2) (AID 2282932); conditions: HepG2 AP-2 cis-reporter, Attagene transcription factor profiling; actives raise or lower the signal
Method in brief: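 Transiently transfected HepG2 cells are exposed to chemical for 24 h. Reporter transcripts are then measured as fluorescence following RT-PCR and capillary separation, and gain- or loss-of-signal is fitted relative to DMSO.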

[9] = ATG_BRE_CIS: Attagene CIS-FACTORIAL HepG2 Assay for human Bone Morphogenetic Protein (BMP) Response Element (BRE) (AID 2282933); conditions: HepG2 BMP response element reporter, Attagene transcription factor profiling; actives raise or lower the signal
Method in brief: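 Multiplexed cis-reporter assay, HepG2, 24 h exposure. mRNA from reporter units quantified via RT-PCR/CE; DMSO baseline; bidirectional curve fit.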

[10] = molecular target: Retinoic acid receptor alpha (Homo sapiens) (UniProt P10276); test: ATG_DR5_RAR_CIS: Attagene CIS-FACTORIAL HepG2 Assay for human Retinoic Acid Receptor Alpha (RARE), DR5 submotif (AID 2282934); conditions: HepG2 Attagene cis-factorial RARE DR5 reporter, mRNA; actives raise or lower the signal;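 as to AC50: reporter responds to endogenous RAR alpha beta and gamma in HepG2 not RARA alone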
Method in brief: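 Reporter transcripts from a DR5-regulated unit, measured via RT-PCR plus capillary electrophoresis, reflect endogenous RAR activity in transiently transfected human HepG2 liver cells. Exposure lasted 24 h; gain or loss of signal scored against DMSO.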

Measured: AC50

Retinoic acid receptor alpha (Homo sapiens), sequence (P10276 whole entry, looked up): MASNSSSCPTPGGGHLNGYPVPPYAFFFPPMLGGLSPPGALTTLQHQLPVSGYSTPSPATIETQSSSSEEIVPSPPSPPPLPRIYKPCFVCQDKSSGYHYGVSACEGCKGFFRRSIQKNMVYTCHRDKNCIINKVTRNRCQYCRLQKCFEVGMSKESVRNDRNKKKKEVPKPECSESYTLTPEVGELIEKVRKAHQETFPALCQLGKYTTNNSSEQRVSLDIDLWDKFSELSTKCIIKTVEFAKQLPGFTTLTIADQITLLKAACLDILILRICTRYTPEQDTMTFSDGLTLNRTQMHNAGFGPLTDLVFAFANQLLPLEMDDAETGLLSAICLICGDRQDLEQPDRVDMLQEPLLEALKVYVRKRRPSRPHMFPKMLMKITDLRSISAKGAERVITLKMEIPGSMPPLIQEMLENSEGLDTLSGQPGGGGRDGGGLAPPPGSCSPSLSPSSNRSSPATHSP
CCAAT/enhancer-binding protein beta (Homo sapiens), sequence (P17676 whole entry, looked up, the tested form may be a part): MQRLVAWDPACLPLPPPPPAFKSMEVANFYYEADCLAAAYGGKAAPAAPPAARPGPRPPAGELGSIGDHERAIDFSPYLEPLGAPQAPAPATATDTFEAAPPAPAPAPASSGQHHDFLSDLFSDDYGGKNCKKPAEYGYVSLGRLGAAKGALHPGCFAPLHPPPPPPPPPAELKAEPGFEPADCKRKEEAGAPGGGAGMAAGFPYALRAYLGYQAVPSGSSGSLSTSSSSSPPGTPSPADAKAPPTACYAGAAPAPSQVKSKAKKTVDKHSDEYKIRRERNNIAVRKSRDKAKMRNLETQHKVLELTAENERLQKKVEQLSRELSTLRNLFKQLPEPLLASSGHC
Aryl hydrocarbon receptor (Homo sapiens), sequence (P35869 whole entry, looked up): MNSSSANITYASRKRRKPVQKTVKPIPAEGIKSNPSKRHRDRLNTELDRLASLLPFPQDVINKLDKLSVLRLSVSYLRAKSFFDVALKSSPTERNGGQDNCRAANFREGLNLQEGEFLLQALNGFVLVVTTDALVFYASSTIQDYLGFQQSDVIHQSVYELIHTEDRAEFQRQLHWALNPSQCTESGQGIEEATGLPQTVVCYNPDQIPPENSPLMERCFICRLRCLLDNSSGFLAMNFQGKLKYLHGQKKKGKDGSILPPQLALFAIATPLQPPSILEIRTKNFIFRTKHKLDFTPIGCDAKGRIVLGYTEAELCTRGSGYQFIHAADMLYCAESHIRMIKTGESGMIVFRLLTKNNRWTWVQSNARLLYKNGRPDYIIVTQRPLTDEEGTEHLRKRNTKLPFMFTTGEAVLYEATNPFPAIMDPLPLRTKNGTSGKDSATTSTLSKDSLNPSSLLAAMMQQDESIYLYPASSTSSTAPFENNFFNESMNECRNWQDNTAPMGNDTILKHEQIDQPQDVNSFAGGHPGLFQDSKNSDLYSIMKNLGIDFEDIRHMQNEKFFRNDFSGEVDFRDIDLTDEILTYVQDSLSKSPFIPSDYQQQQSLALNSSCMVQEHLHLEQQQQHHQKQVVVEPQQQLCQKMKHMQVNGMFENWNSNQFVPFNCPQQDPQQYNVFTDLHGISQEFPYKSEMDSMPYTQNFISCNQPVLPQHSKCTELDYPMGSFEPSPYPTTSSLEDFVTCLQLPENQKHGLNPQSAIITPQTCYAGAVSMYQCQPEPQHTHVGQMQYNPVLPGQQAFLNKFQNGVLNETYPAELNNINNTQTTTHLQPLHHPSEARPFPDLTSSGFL

CCNc1nc(Cl)nc(NC(C)C)n1
not listed: [10]
inactive: all other assays above

CCOC(=O)CC(SP(=S)(OC)OC)C(=O)OCC (stereo not drawn)
active: [2] 26.6 µM | [7] 41.2 µM | [9] 69.2 µM and 28.1 µM
inactive: [1] | [2] | [3] | [4] | [5] | [6] | [7] | [8]

COP(=S)(OC)Oc1nc(Cl)c(Cl)cc1Cl
active: [5] 85.1 µM
inactive: all other assays above

C=CCC1=C(C)C(OC(=O)C2C(C=C(C)C)C2(C)C)CC1=O (stereo not drawn)
inactive: [1] | [2] | [3] | [4] | [5] | [6] | [8]
active: [2] 48.8 µM [middle of 5 runs] | [3] 70.3 µM and 111 µM and 13.8 µM | [4] 35 µM [middle of 5 runs] | [5] 51.1 µM [middle of 4 runs] | [6] 43.6 µM and 105 µM | [7] 33.5 µM [middle of 6 runs] | [8] 167 µM

COc1ccc(C(c2ccc(OC)cc2)C(Cl)(Cl)Cl)cc1
active: [6] 15.2 µM | [7] 39.8 µM and 59.5 µM and 34.4 µM | [9] 29.7 µM and 15.5 µM | [10] 19.7 µM
inactive: [1] | [2] | [3] | [4] | [5] | [6] | [7] | [8] | [9] | [10]

COC(=O)N(OC)c1ccccc1COc1ccn(-c2ccc(Cl)cc2)n1
inactive: [1] | [6] | [7] | [8]
active: [2] 0.532 µM | [3] 0.401 µM | [4] 0.457 µM | [5] 2.77 µM | [9] 0.743 µM | [10] 0.64 µM

C=CCC1=C(C)[C@@H](OC(=O)[C@@H]2[C@@H](C=C(C)C)C2(C)C)CC1=O
active: [2] 7.32 µM | [10] 2.87 µM
inactive: all other assays above

COc1cnc(OC)n2nc(NS(=O)(=O)c3c(OCC(F)F)cccc3C(F)(F)F)nc12
not listed: [10]
inactive: all other assays above

Oc1ccccc1-c1ccccc1
inactive: [1] | [2] | [3] | [4] | [6] | [7] | [8]
active: [2] 148 µM | [4] 56.6 µM | [5] 80.3 µM and 64 µM | [6] 40.5 µM | [7] 88.3 µM | [9] 71.7 µM and 150 µM

N#Cc1nn(-c2c(Cl)cc(C(F)(F)F)cc2Cl)c(N)c1S(=O)C(F)(F)F (stereo not drawn)
active: [2] 17.5 µM | [3] 18.1 µM | [5] 50.5 µM | [7] 9.67 µM | [9] 24.8 µM | [10] 7.78 µM
inactive: [1] | [2] | [3] | [4] | [5] | [6] | [7] | [8] | [9] | [10]

CCCCNC(=O)OCC#CI
inactive: [1] | [2] | [3] | [4] | [5] | [6] | [7] | [8] | [9] | [10]
active: [2] 29.7 µM | [3] 25.3 µM | [4] 67.7 µM | [5] 180 µM | [7] 181 µM | [8] 60.7 µM | [9] 25.2 µM | [10] 26.7 µM

C=CC1(C)OC(=O)N(c2cc(Cl)cc(Cl)c2)C1=O (stereo not drawn)
not listed: [10]
inactive: all other assays above
